# Results taken from the supplement of paper PMC8285479.
# Where a name gives a salt, the structure may show the parent alone. ± gives the standard deviation of the averaged measurements. The full ranking holds about 1,900 compounds; the median of “normalised cell viability (NPI; 0 = phenylarsine oxide control, 1 = DMSO control)” is about 1, and the lowest 2% start at about 0.039. This excerpt belongs to a sample that is enriched for the lowest values.
# Tested on: NCI-H1944
# Test: normalised cell viability (NPI; 0 = phenylarsine oxide control, 1 = DMSO control) (fraction of DMSO control); NCI-H1944 is a non-small cell lung cancer line; higher = more viable cells (less compound toxicity)
# Details: 6 days
# [1] = glucocorticoid arm: hydrocortisone 2.75 uM co-treatment, compound 1 µM
# [2] = glucocorticoid arm: hydrocortisone 2.75 uM co-treatment, compound 5 µM
# [3] = glucocorticoid arm: hydrocortisone 2.75 uM pre-treated 2 days and continued, compound 1 µM
# [4] = glucocorticoid arm: hydrocortisone 2.75 uM pre-treated 2 days and continued, compound 5 µM
# [5] = glucocorticoid arm: vehicle, compound 1 µM
# [6] = glucocorticoid arm: vehicle, compound 5 µM
# 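Note: CTB read-out in 384-well plates, triplicate wells, NPI normalised per plate against 1 µM phenylarsine oxide (0) and 0.1% DMSO (1) controls.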
Structure (SMILES),normalised cell viability [1],normalised cell viability [2],normalised cell viability [3],normalised cell viability [4],normalised cell viability [5],normalised cell viability [6]
Cc1cc(Cn2cnc3c2C[C@@H](C(=O)O)N(C(=O)C(c2ccccc2)c2ccccc2)C3)ccc1N,1.03 ± 0.01,1.01 ± 0.022,1.023 ± 0.0058,1.01 ± 0.014,1.027 ± 0.0058,1.02
Cn1ccc2cc3c(cc21)CCN3C(=O)Nc1cccnc1,1.02 ± 0.011,1.01 ± 0.018,1.05 ± 0.021,1.02 ± 0.017,1.03 ± 0.011,1.01 ± 0.01
Cc1cc2c(cc1Cl)N(C(=O)Nc1cccc3ncccc13)CC2,0.985 ± 0.011,0.965 ± 0.015,1 ± 0.016,1.03 ± 0.084,0.9793 ± 0.0086,0.992 ± 0.007
COc1cc2c(cc1C(F)(F)F)N(C(=O)Nc1cc(F)cc(-c3cccnc3)c1)CC2,0.994 ± 0.017,0.0391 ± 0.01,1.02 ± 0.01,0.903 ± 0.021,0.974 ± 0.028,0.00107 ± 0.00012
COc1ccc2cc(-c3nc(-c4ccc([S+](C)[O-])cc4)[nH]c3-c3ccncc3)ccc2c1 (configuration not stated) [Tie2 kinase inhibitor],1 ± 0.016,1.002 ± 0.0072,0.992 ± 0.0087,1 ± 0.018,0.997 ± 0.0017,0.9943 ± 0.0098
CN1CCc2c(c3ccccc3n2Cc2ccc(C(=O)NO)cc2)C1 [Tubastatin A],0.984 ± 0.013,0.983 ± 0.026,0.983 ± 0.023,1.01 ± 0.023,0.991 ± 0.011,0.9927 ± 0.0063
CN1CCc2c(c3ccccc3n2Cc2ccc(C(=O)NO)cc2)C1 [Tubastatin A HCl],0.9623 ± 0.0086,0.859 ± 0.016,0.967 ± 0.0035,0.913 ± 0.025,0.999 ± 0.01,0.9903 ± 0.0042
Cn1cc(C(=O)OCC2CCN(CCNS(C)(=O)=O)CC2)c2ccccc21,1.01 ± 0.01,0.997 ± 0.014,1.02 ± 0.011,1.03 ± 0.014,1.017 ± 0.0058,1.023 ± 0.0058
NS(=O)(=O)c1cc(C(=O)O)c(NCc2ccco2)cc1Cl [Furosemide],1.002 ± 0.0076,0.9983 ± 0.0029,0.999 ± 0.011,0.995 ± 0.015,0.984 ± 0.002,0.9897 ± 0.0047
OCC1OC(n2cnc3c(NCCc4ccccc4)ncnc32)C(O)C1O (configuration not stated) [N6-2-Phenylethyladenosine],1.006 ± 0.0069,0.9327 ± 0.0083,0.852 ± 0.27,1 ± 0.017,0.993 ± 0.0062,1 ± 0.017
N=C(N)NCCCCNC(=N)N [Arcaine sulfate],0.987 ± 0.012,0.994 ± 0.033,0.993 ± 0.0066,1.01 ± 0.038,0.987 ± 0.013,0.9957 ± 0.0045
C=C1C(=O)O[C@@H](CCC)[C@@H]1C(=O)O [Butyrolactone 3],1 ± 0.013,1.02 ± 0.015,0.998 ± 0.013,1.017 ± 0.0082,0.996 ± 0.0046,1.001 ± 0.0075
CCN(CC)Cc1ccc2cc(COC(=O)Nc3ccc(C(=O)NO)cc3)ccc2c1 [Givinostat (ITF2357)],0.726 ± 0.049,0.00151 ± 0.0022,1 ± 0.018,0.0193 ± 0.0045,0.139 ± 0.006,0.000221 ± 0.0011
CCN(CC)CCNC(=O)c1ccc(NC(C)=O)cc1 [N-Acetylprocainamide hydrochloride],0.9787 ± 0.0049,0.974 ± 0.0099,0.9943 ± 0.0067,0.977 ± 0.027,0.9883 ± 0.0038,0.9807 ± 0.0087
COc1ccc(Cn2ccc3ccc(C(=O)NO)cc32)cc1,0.959 ± 0.041,1.01 ± 0.029,0.923 ± 0.12,1.04 ± 0.04,0.9977 ± 0.004,1.002 ± 0.0076
O=C(/C=C/c1ccc2ccccc2n1)c1ccncc1,1.01 ± 0.013,1.067 ± 0.0058,1.02 ± 0.01,1.02 ± 0.015,1.01,1.01 ± 0.01
NC(Cc1cccc(-c2ccccc2CP(=O)(O)O)c1)C(=O)O (stereo not drawn) [Phenylbenzene-omega-phosphono-alpha-amino acid],0.9963 ± 0.0055,1.1 ± 0.021,1.06 ± 0.087,1.04 ± 0.021,1.017 ± 0.0058,1.03 ± 0.01
CC(C)(C)c1ccc(S(=O)(=O)/C=C/C#N)cc1,0.9913 ± 0.008,0.41 ± 0.055,0.9847 ± 0.007,0.9755 ± 0.0021,0.972 ± 0.0092,0.00936 ± 0.004
Cc1ccc(S(=O)(=O)C=CC#N)cc1,0.979 ± 0.013,0.976 ± 0.0056,0.9813 ± 0.0023,0.997 ± 0.023,0.988 ± 0.011,0.688 ± 0.081
CC(/C=C/c1cccc(Oc2ccc(F)cc2)c1)N(O)C(N)=O (configuration not stated),1.017 ± 0.0058,1.07 ± 0.01,1.01 ± 0.011,1.06 ± 0.014,1.02 ± 0.015,1.023 ± 0.0058
"O=C(O)[C@@H]1C[C@H](C(=O)O)N1 [cis-Azetidine-2,4-dicarboxylic acid]",0.992 ± 0.0044,0.97 ± 0.015,0.997 ± 0.012,1,0.9863 ± 0.0029,0.976 ± 0.011
OC[C@H]1NC[C@H](O)[C@@H](O)[C@@H]1O [1-Deoxynojirimycin hydrochloride],1.01 ± 0.011,0.984 ± 0.025,0.995 ± 0.015,0.969 ± 0.0066,1.003 ± 0.0058,0.991 ± 0.013
CN(C)CCC(c1ccc(Cl)cc1)c1ccccn1 (racemic) [(±)-Chlorpheniramine maleate],0.9833 ± 0.0025,0.985 ± 0.018,0.9843 ± 0.0078,0.991 ± 0.028,0.9727 ± 0.0021,0.987 ± 0.0069
"OC[C@H]1NC[C@@H](O)[C@@H]1O [1,4-Dideoxy-1,4-imino-D-arabinitol]",0.9993 ± 0.0011,0.9807 ± 0.0015,0.997 ± 0.014,0.976 ± 0.027,1.002 ± 0.007,0.992 ± 0.012
COc1ccc(-c2ccc3ncc4c(c3c2)n(-c2ccc(N3CCNCC3)c(C(F)(F)F)c2)c(=O)n4C)cn1,0.00163 ± 0.00092,0.000434 ± 0.00018,0.25 ± 0.021,0.0016 ± 0.00014,0.000974 ± 0.00058,0.000275 ± 0.00038
Cn1c(=O)n(-c2ccc(C(C)(C)C#N)cc2)c2c3cc(-c4cnc5ccccc5c4)ccc3ncc21,0.421 ± 0.017,0.496 ± 0.04,0.629 ± 0.0076,0.633 ± 0.071,0.255 ± 0.013,0.408 ± 0.047
"c1ccc(C2CN3CCSC3=N2)cc1 (single isomer, unassigned; (-)) [(-)-Tetramisole hydrochloride]",1.017 ± 0.0058,1.01 ± 0.015,1.02 ± 0.015,1.02 ± 0.015,1.02,1.02 ± 0.015
